Some test systems named below: NCI-H23 lung; NCI-H226 lung; NCI-H322M lung; HOP-62 NSCLC; NCI-H460 lung; NCI-H522 lung; A549/ATCC NSCLC; 786-0 renal; COLO 205 colon; DU-145 prostate; K-562 leukemia; MALME-3M melanoma; MDA-MB-231 breast; RXF 393 renal; SF-268 CNS; SF-295 CNS; SF-539 CNS; UACC-257 melanoma; M14 melanoma.
Common to all, as to test: NCI-60 one-dose screen, 48 h (100 = growth as untreated, 0 = no growth, -100 = all killed)
Common to all, as to details: 10 µM unless noted

Compounds without any hit were thinned out: in the full panel of roughly 83,000, 20% have a hit.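 Cells were grown in 96-well plates and exposed to the test compound at a single concentration for 48 hours; results are reported as percent growth, with values below 10 considered active.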 Unmarked numbers belong to inactive results. Active and inactive are the calls of the source.

As to `COCCNc1ccc2ncc(C#Cc3cncc(C(=O)Nc4ccc(CN5CCN(C)CC5)c(C(F)(F)F)c4)c3)n2n1`, the growth is -49.6% (active) in the assay with NCI-H23 lung; -45.9% (active) in the assay with NCI-H226 lung; -23% (active) in the assay on NCI-H322M lung; -48.3% (active) in the assay on HOP-62 NSCLC; -82.5% (active) with NCI-H460 lung; -76.3% (active) in the assay on NCI-H522 lung. In addition, the growth with A549/ATCC NSCLC was 3.12% (active); with 786-0 renal, -64.1% (active); in the assay with COLO 205 colon it was -83.1% (active); in the assay with DU-145 prostate it was -32.4% (active); in the assay with K-562 leukemia it was 1.22% (active); in the assay with MALME-3M melanoma, -69.7% (active). Moreover, the growth in the assay on MDA-MB-231 breast was -15% (active); with RXF 393 renal, -84.3% (active); with SF-268 CNS, -55% (active); in the assay on SF-295 CNS, -13.9% (active); with SF-539 CNS it was -77% (active); in the assay on UACC-257 melanoma, -46.4% (active). Moreover, the growth in the assay with M14 melanoma is -86.2% (active).

Consider `CC(C)(C)n1cc(-c2ccnc(NCCCNS(=O)(=O)c3cccc(F)c3)n2)c(-c2ccc(Cl)c(O)c2)n1`, for which the growth with NCI-H23 lung was 100%; with NCI-H226 lung, 107%; with NCI-H322M lung, 90.9%; in the assay with HOP-62 NSCLC it was 111%; in the assay on NCI-H460 lung, 93.6%; in the assay with NCI-H522 lung, 89.9%. In addition, the growth in the assay on A549/ATCC NSCLC is 93.6%; in the assay on 786-0 renal it was 99.7%; in the assay with COLO 205 colon it was 114%; in the assay with DU-145 prostate, 94.4%; in the assay on K-562 leukemia it was 59%; in the assay with MALME-3M melanoma, 94%. The growth in the assay on MDA-MB-231 breast was 103%; in the assay with RXF 393 renal it was 105%; in the assay with SF-268 CNS, 95.9%; in the assay with SF-295 CNS, 108%; with SF-539 CNS it was 104%; with UACC-257 melanoma, 114%. For the same molecule, the growth with M14 melanoma is 94.9%.

Turning to `COc1ccccc1NCc1cccn1Cc1ccc(F)cc1`, the growth in the assay with NCI-H23 lung was 96.6%; in the assay on NCI-H226 lung it was 90.4%; with NCI-H322M lung, 92.5%; in the assay with HOP-62 NSCLC, 92%; in the assay with NCI-H460 lung it was 103%; with NCI-H522 lung it was 79.5%. The growth in the assay with A549/ATCC NSCLC was 101%; in the assay on 786-0 renal, 92.8%; in the assay with COLO 205 colon, 110%; in the assay with DU-145 prostate, 90%; in the assay with K-562 leukemia, 111%; in the assay on MALME-3M melanoma it was 101%. Moreover, the growth in the assay with MDA-MB-231 breast was 89.4%; in the assay on SF-268 CNS, 92.5%; in the assay on SF-295 CNS, 104%; in the assay on SF-539 CNS, 98.6%; in the assay with UACC-257 melanoma, 102%.

For `O=C(Nc1cccc(Cl)c1)Nc1nc2ccc([N+](=O)[O-])cc2o1`, the growth is 12.6% with NCI-H23 lung; 29% with NCI-H226 lung; 17.4% in the assay on NCI-H322M lung; 22.2% in the assay on HOP-62 NSCLC; 7.51% (active) with NCI-H460 lung; -0.721% (active) in the assay with NCI-H522 lung. Also, the growth is 17.2% in the assay with A549/ATCC NSCLC; 28% in the assay with 786-0 renal; -5.17% (active) in the assay with COLO 205 colon; 26.8% with DU-145 prostate; 12.3% with K-562 leukemia; -4.16% (active) with MALME-3M melanoma. Moreover, the growth with MDA-MB-231 breast is 25.8%; in the assay on RXF 393 renal, -3.23% (active); in the assay on SF-268 CNS, 7.72% (active); in the assay with SF-295 CNS, 24.5%; in the assay on SF-539 CNS, 11.4%; with UACC-257 melanoma it was 1.92% (active). Moreover, the growth in the assay with M14 melanoma is 18.2%.

For the molecule `Clc1nc2ccccc2nc1-c1nnc(C2CCCCC2)o1`, the growth with NCI-H23 lung is 86.3%; in the assay with NCI-H226 lung it was 84.7%; with NCI-H322M lung, 97.8%; in the assay on HOP-62 NSCLC, 106%; in the assay on NCI-H460 lung it was 97.5%; in the assay with NCI-H522 lung it was 99%. For the same molecule, the growth in the assay on A549/ATCC NSCLC is 98.4%; in the assay with 786-0 renal, 106%; in the assay with COLO 205 colon it was 110%; with DU-145 prostate, 91.3%; in the assay on K-562 leukemia, 80.9%; in the assay with MALME-3M melanoma it was 95.2%. The growth in the assay with MDA-MB-231 breast was 105%; in the assay on RXF 393 renal it was 87.6%; in the assay with SF-268 CNS it was 101%; in the assay with SF-295 CNS it was 106%; with SF-539 CNS, 97.7%; in the assay with UACC-257 melanoma it was 96.7%. The growth in the assay with M14 melanoma is 94.3%.

For the molecule `C[C@@H]1C[C@H]2C(=O)O[C@@H](C)C(NC(=O)[C@H](Cc3cc(F)cc(F)c3)NC(=O)Nc3ccc(C4CC4)cc3F)C(=O)N3CCC[C@H]3C(=O)N3CCCC[C@H]3C(=O)N[C@@H](CO)C(=O)N2C1` (stereo partly specified), the growth is 34% with NCI-H23 lung; -5.28% (active) in the assay on NCI-H226 lung; 48.3% with NCI-H322M lung; 33.3% in the assay with HOP-62 NSCLC; 14.4% with NCI-H460 lung; 13.2% in the assay on NCI-H522 lung. The growth in the assay on A549/ATCC NSCLC is 25.7%; in the assay with 786-0 renal, 40.4%; with COLO 205 colon, -38.3% (active); in the assay with DU-145 prostate it was 25.6%; in the assay on K-562 leukemia it was 18.6%; in the assay on MALME-3M melanoma, 36.9%. Further, the growth in the assay with MDA-MB-231 breast is 33.9%; in the assay on SF-268 CNS it was 31.4%; in the assay with SF-295 CNS, 11.4%; in the assay with SF-539 CNS it was 35.4%; in the assay on UACC-257 melanoma, 11.5%.

As to `COc1cc(/C=C2\C(=O)Nc3cc(Cl)ccc32)ccc1OCc1ccc(F)cc1`, the growth was 101% with NCI-H23 lung; 91.2% in the assay with NCI-H226 lung; 98.2% in the assay on NCI-H322M lung; 95.9% in the assay on HOP-62 NSCLC; 99% in the assay on NCI-H460 lung; 92.9% in the assay with NCI-H522 lung. In addition, the growth with A549/ATCC NSCLC was 110%; in the assay on 786-0 renal, 108%; in the assay with COLO 205 colon, 110%; in the assay with DU-145 prostate it was 104%; in the assay on K-562 leukemia, 97.7%; in the assay with MALME-3M melanoma it was 92.7%. The growth in the assay with MDA-MB-231 breast was 92.1%; with SF-268 CNS, 101%; in the assay on SF-295 CNS, 97.1%; in the assay with SF-539 CNS, 95%; in the assay with UACC-257 melanoma it was 109%.

Turning to `Cn1cc(-c2nc(N)nnc2-c2c[nH]c3ccccc23)c2cc(Br)ccc21`, the growth in the assay on NCI-H23 lung is 17%; with NCI-H226 lung, 60.3%; with NCI-H322M lung, 41.9%; in the assay with HOP-62 NSCLC, 45.9%; in the assay with NCI-H460 lung it was 12.6%; in the assay with NCI-H522 lung, -2.27% (active). For the same molecule, the growth with A549/ATCC NSCLC is 50.8%; with 786-0 renal, 43.5%; in the assay with COLO 205 colon, 9.53% (active); in the assay on DU-145 prostate, 18.6%; with K-562 leukemia, 11.6%; in the assay on MALME-3M melanoma it was 40.8%. Moreover, the growth in the assay on MDA-MB-231 breast is 34.2%; in the assay with RXF 393 renal, 7.61% (active); with SF-268 CNS it was 39.6%; in the assay on SF-295 CNS, -7.74% (active); with SF-539 CNS, 6.14% (active); in the assay with UACC-257 melanoma it was 72.1%. The growth in the assay with M14 melanoma was 6.36% (active).

These data come from PubChem BioAssay (NCI).
